# Laboratory results taken from PubChem BioAssay.
# Target: Neurogenic locus notch homolog protein 3 (Homo sapiens) (UniProt Q9UM47)
# Assay: NOTCH3 binders on small-molecule microarray, primary screen, biochemical, 635/667 nm fluorescence (AID 1096)
# Conditions: NOTCH3 binding, 635 nm fluorescence, higher = more signal
# Neurogenic locus notch homolog protein 3 (Homo sapiens), sequence (Q9UM47 whole entry, looked up): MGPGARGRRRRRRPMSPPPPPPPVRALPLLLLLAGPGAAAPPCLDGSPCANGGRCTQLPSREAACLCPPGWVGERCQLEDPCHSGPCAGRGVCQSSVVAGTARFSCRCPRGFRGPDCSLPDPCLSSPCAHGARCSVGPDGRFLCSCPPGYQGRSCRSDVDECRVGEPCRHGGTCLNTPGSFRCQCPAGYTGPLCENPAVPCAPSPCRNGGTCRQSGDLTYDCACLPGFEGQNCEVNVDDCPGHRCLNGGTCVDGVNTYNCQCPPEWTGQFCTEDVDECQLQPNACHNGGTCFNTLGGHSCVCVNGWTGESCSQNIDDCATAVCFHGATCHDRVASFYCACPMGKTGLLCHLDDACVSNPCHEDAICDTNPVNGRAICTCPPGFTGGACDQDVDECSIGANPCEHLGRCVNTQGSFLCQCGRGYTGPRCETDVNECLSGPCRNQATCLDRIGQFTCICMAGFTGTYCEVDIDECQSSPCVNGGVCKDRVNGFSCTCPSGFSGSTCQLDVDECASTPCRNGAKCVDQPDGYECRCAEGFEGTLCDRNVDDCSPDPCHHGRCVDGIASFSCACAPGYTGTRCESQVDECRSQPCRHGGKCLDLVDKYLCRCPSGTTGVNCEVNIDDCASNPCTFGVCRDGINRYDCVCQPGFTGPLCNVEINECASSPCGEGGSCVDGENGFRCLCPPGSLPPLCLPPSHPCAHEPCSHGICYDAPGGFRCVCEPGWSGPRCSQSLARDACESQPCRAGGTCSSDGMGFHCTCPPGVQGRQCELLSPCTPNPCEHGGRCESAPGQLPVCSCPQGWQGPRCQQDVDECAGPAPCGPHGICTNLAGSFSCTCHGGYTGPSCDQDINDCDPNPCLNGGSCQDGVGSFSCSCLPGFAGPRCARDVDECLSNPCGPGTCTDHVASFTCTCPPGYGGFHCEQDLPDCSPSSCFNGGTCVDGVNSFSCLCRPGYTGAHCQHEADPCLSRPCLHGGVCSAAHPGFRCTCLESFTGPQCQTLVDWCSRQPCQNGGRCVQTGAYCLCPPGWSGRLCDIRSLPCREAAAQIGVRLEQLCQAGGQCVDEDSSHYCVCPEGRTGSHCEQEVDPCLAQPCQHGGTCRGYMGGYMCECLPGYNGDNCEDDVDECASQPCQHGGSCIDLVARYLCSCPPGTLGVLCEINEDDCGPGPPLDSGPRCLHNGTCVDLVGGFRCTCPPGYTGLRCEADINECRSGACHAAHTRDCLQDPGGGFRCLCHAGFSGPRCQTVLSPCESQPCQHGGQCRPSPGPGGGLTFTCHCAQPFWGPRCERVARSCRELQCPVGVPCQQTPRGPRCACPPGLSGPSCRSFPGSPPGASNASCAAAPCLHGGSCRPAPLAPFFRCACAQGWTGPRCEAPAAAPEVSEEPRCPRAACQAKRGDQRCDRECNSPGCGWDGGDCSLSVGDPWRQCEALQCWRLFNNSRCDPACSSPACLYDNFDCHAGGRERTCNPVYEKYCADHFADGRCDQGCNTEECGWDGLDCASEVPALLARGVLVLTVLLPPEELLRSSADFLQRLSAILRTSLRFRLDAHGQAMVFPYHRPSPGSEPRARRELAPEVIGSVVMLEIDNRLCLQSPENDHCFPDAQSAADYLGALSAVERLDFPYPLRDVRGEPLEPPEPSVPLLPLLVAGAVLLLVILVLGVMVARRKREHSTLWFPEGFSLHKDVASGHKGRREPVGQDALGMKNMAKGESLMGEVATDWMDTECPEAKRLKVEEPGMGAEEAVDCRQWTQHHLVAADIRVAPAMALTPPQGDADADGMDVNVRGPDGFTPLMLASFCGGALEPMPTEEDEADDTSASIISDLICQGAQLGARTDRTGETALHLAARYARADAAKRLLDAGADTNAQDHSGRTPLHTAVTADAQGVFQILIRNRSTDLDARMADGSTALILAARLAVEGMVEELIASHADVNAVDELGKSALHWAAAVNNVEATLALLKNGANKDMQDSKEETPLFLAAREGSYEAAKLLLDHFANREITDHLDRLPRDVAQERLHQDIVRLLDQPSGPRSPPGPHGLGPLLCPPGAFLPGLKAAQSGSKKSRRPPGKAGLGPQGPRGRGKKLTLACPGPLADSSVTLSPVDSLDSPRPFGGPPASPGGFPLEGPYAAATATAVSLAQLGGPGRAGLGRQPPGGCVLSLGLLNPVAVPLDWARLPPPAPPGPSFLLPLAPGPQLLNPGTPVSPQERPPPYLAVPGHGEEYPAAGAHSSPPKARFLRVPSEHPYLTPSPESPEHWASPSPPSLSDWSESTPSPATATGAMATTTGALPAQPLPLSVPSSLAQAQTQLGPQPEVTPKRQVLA
row,SMILES,composite z-score
1,CO[C@H]1O[C@H](CO)[C@@H](OC(=O)Nc2ccc3c(c2)OCO3)[C@H](OC(=O)Nc2ccc3c(c2)OCO3)[C@@H]1OC(=O)Nc1ccc2c(c1)OCO2,1.03
2,CCCC1(C(=O)OC)C=C2C(=C(C)C(=O)C2C)CN1 (centres undefined),-0.0768
3,CO[C@H]1O[C@H](CO)[C@@H](OC(=O)Nc2ccccc2)[C@H](OC(=O)c2cc3ccccc3[nH]2)[C@H]1OC(=O)c1cc2ccccc2[nH]1,0.196
4,O=C1O[C@H](c2ccccc2)[C@H](c2ccccc2)N2[C@H]1[C@@H](C(=O)O)[C@]1(C(=O)Nc3ccc(C#CCCO)cc31)[C@H]2c1ccccc1OCCO,0.116
5,CCCCC[C@H]1OC[C@@]23C=C(Br)[C@@H](CC12)[C@@]1(CO1)C3=O (some centres undefined),0.0322
6,CCCCN1CC=CC23O[C@@H]4/C=C\CCC(C)OC(=O)C4[C@H]2C(=O)N(CCCO)[C@@H]3C1=O (some centres undefined),-0.166
7,CC[C@@H]1C=C(C(=O)O)[C@H](c2ccc(C#N)cc2)N1S(=O)(=O)c1ccc(C)cc1,0.314
8,O=C1[C@H]2C=C(I)[C@H](C[C@@H]2OCCOCCO)[C@@]12CO2,0.733
9,COCCOC(=O)N1C(=O)[C@@]2(c3cc(C#CC4=CCCCC4)ccc31)[C@H](C(=O)Nc1nc3ccccc3s1)[C@H]1C(=O)O[C@H](c3ccccc3)[C@H](c3ccccc3)N1[C@@H]2c1ccc(O)cc1,1.07
10,COc1ccc([C@H]2OC[C@@H]3C[C@H](Cc4ccccc4)C(=O)N32)cc1,0.363
11,NC(=O)NCC#Cc1ccc2c(c1)[C@]1(C(=O)N2)[C@H](c2ccccc2OCCO)N2[C@H](c3ccccc3)[C@H](c3ccccc3)OC(=O)[C@H]2[C@@H]1C(=O)O,-0.199
12,CC1CC/C=C\[C@H]2OC34C=CCN(c5ccc(Cl)cc5)C(=O)[C@H]3N(C(C)CO)C(=O)[C@]4(C)C2C(=O)O1 (some centres undefined),-0.984
13,CCOC(=O)C1=C[C@@H](C(C)C)N(S(=O)(=O)c2ccc(C)cc2)[C@H]1c1ccc(C(F)(F)F)cc1,1.05
14,OCCCC1=CC(c2ccc(CN3CCCC3)cc2)N(Cc2cc3c(cc2Br)OCO3)CC1 (centres undefined),-0.102
15,CCCCCCCCCC(O)C1C=CC2C(=O)N(c3ccccc3)C(=O)C2N1Nc1cc(OC)c(OC)c(OC)c1 (centres undefined),0.631
16,COCCCNC(=O)[C@@]1(CCC(=O)OC(C)(C)C)N=C(c2ccc(OCCCO)cc2)O[C@H]1c1ccccc1N=[N+]=[N-],0.377
17,COc1cc(OC)c(C(O)C2C=CC3C(=O)N(Cc4ccccc4)C(=O)C3N2n2cnnc2)cc1Br (centres undefined),1.07
18,C[N+](C)(C)CCCC[C@@H]1NC(=O)[C@@H]2C[C@H](C(=O)NCCCCCCN)[C@H](c3cccc(OCCO)c3)N2C1=O,0.748
19,O=C1C2C=CC(C(O)C3CC=CCC3)N(Nc3ccccc3)C2C(=O)N1c1ccccc1 (centres undefined),1.06
20,C=CCNC(=O)[C@H]1[C@@H]2C(=O)O[C@@H](c3ccccc3)[C@@H](c3ccccc3)N2[C@@H](c2ccccc2OCCO)[C@]12C(=O)N(C(=O)OCCOC)c1ccc(C#CC3(O)CCCCCC3)cc12,0.759
21,COCCOC(=O)N1C(=O)[C@@]2(c3cc(C#CC4=CCCCC4)ccc31)[C@H](c1ccccc1OCCO)N1[C@H](c3ccccc3)[C@H](c3ccccc3)OC(=O)[C@H]1[C@@H]2C(=O)NC[C@H](O)c1ccccc1,1.07
22,CCCC[C@@H](O)C1=C(COc2ccccc2)C[C@H]2C(=O)N(Cc3ccccc3)C(=O)[C@H]2[C@H]1CO,0.323
23,O=C1OCCC/C=C\[C@H]2OC34C=CCN(c5ccc6ccccc6c5)C(=O)[C@H]3N(CCO)C(=O)[C@@H]4C12 (some centres undefined),-0.858
24,COC(=O)c1c(CC[C@@H](CO)NC(=O)N[C@@H](C)Cn2cc(-c3ccccn3)nn2)oc(C(C)=O)c1C(=O)OC,0.794
25,CC(C)C[C@@H]1NC(=O)[C@@H]2C[C@H](C(=O)NCCCCCCN)[C@H](c3cccc(OCCO)c3)N2C1=O,1.12
26,[N-]=[N+]=Nc1ccccc1C[C@@]1(C(=O)N2CCOCC2)N=C(c2ccc(OCCCO)cc2)O[C@@H]1c1ccccc1,1.11
27,CCOC(=O)C[C@H]1[C@H](OC(=O)c2cc3ccccc3oc2=O)[C@@H](NC(=O)CC(C)C)c2cc(OCCCO)ccc2N1C(=O)c1ccc2ccccc2n1,0.982
28,Cc1ccc(NN2C(C(O)c3c(F)cccc3Cl)C=CC3C(=O)N(C4CCCCC4)C(=O)C32)cc1 (centres undefined),1.05
29,O=C1O[C@@H](c2ccccc2)[C@@H](c2ccccc2)N2[C@@H](c3ccc(OCCO)cc3)[C@]3(C(=O)Nc4ccc(C#CC5=CCCCC5)cc43)[C@@H](C(=O)NC[C@H](O)c3ccccc3)[C@H]12,1.02
